# Laboratory results taken from the antibiotic and cytotoxicity screens of Wong et al. (2023).
# Screen size: about 39,000 compounds; about 3,300 (8.5%) were called active. Shown is part of a subset that was picked to be rich in actives.
# Tested on: HepG2
# Assay: cytotoxicity call (relative viability < 0.9)
# Conditions: 10 µM
row,Compound,cytotoxicity call
1,C[C@@H]1CN([C@H](C)CO)C(=O)c2cc(NC(=O)Cn3cnnn3)ccc2O[C@H]1CN(C)S(=O)(=O)c1ccc(F)cc1,inactive
2,COc1cc(NC(C)CCCN)c2ncccc2c1.O=P(O)(O)O.O=P(O)(O)O (stereo unspecified),active
3,Cc1cc(C(=O)c2cc3cc(Cl)ccc3o2)ccc1Cl,inactive
4,COc1ccc2c3c([nH]c2c1)[C@@H](CO)N(Cc1ccc(cc1)Cl)C[C@]13CN(CCc2ccccc2)C1,active
5,C=CCOC(=O)[C@@H]1[C@@H]2C=C[C@@]3(O2)[C@@H]1C(=O)N(CCCCCCO)[C@H]3C(=O)N(CC=C)Cc1ccccc1,active
6,COc1cccc(NC(=O)N2C[C@@H](O)COC[C@H]3O[C@H](CC(=O)NC4Cc5ccccc5C4)CC[C@@H]32)c1,inactive
7,C[C@H]1CCCCO[C@@H](CN(C)C(=O)c2ccccc2)[C@@H](C)CN([C@@H](C)CO)C(=O)c2cc(NC(=O)Nc3ccc(C(F)(F)F)cc3)ccc2O1,inactive
8,Cc1ccc2nc(CN)[nH]c2c1,inactive
9,C[C@H]1CCCCO[C@H](CN(C)S(=O)(=O)c2ccc(F)cc2)[C@@H](C)CN([C@@H](C)CO)C(=O)c2cc(NC(=O)NC3CCCCC3)ccc2O1,inactive
10,C[C@@H]1CN([C@H](C)CO)C(=O)c2cc(NS(=O)(=O)c3ccc(Cl)cc3)ccc2O[C@@H](C)CCCCO[C@H]1CN(C)C(=O)C1CCCCC1,active
11,COc1ccc(S(=O)(=O)N(C)C[C@H]2Oc3ccc(NS(=O)(=O)c4ccc(F)cc4)cc3CC(=O)N([C@H](C)CO)C[C@@H]2C)cc1,inactive
12,C=CCC[C@@H](Cc1ccc(F)cc1)C(=O)OC[C@@H](Cc1ccccc1)NC(=O)[C@H](CC=C)CC(=O)N(CCO)Cc1ccccc1,inactive
13,Brc1ccc2nc(N3CCCN(Cc4ccccc4)CC3)nc(NC3CCN(Cc4ccccc4)CC3)c2c1,active
14,COc1ccc(NC(=O)Nc2ccc3c(c2)C(=O)N([C@@H](C)CO)C[C@H](C)[C@@H](CN(C)Cc2ccc(-c4ccccc4)cc2)O3)cc1,inactive
15,C[C@H](CO)N1C[C@H](C)[C@@H](CN(C)Cc2ccc(Oc3ccccc3)cc2)Oc2c(NC(=O)Nc3cccc4ccccc34)cccc2C1=O,active
16,COc1ccc2c(c1)c(CC(=O)O)c(C)n2C(=O)c1ccc(Cl)cc1,inactive
17,O=C(OCc1ccccc1)c1cccnc1,active
18,CC(C)CN1C(=O)[C@@]2(c3ccc([N+](=O)[O-])cc3)CC(=O)N(CC34CC5CC(CC(C5)C3)C4)[C@@H]2c2ccc(CO)cc21,inactive
19,CN1CCN(C(=O)C[C@H]2CC[C@H](NC(=O)Cc3ccccn3)[C@H](CO)O2)CC1,inactive
20,CO[C@@H](CN(C)C(=O)C1CCOCC1)[C@H](C)CN(C(=O)Nc1ccc(C(F)(F)F)cc1)[C@@H](C)CO,inactive
21,C[C@H](CO)N1C[C@H](C)[C@@H](CN(C)Cc2ccc(F)cc2)Oc2cc(C#CC3CC3)ccc2S1(=O)=O,inactive
22,C[C@@H]1CN([C@H](C)CO)S(=O)(=O)c2ccc(C#Cc3ccccc3)cc2O[C@@H]1CN(C)C(=O)Cc1ccccn1,inactive

row,Compound,cytotoxicity call
1,C[C@@H]1CCCCO[C@H](CN(C)C(=O)Nc2ccc(F)cc2)[C@H](C)CN([C@@H](C)CO)C(=O)c2cc(NC(=O)CCC(F)(F)F)ccc2O1,inactive
2,COc1ccc(S(=O)(=O)N(C)C[C@H]2Oc3cc(-c4ccccc4OC)ccc3S(=O)(=O)N([C@H](C)CO)C[C@H]2C)cc1,active
3,C[C@@H]1CN([C@H](C)CO)C(=O)c2cc(/C=C/c3ccccc3)cnc2O[C@@H]1CN(C)C(=O)Nc1ccc(C(F)(F)F)cc1,active
4,C[C@H](CO)N1C[C@H](C)[C@@H](CN(C)Cc2ccc(Oc3ccccc3)cc2)Oc2ccc(NC(=O)Nc3ccccc3)cc2C1=O,active
5,CO[C@@H]1CN(C)C(=O)c2ccc(NC(=O)c3cc(C)on3)cc2OC[C@@H](C)N(C(=O)C2CCC2)C[C@H]1C,inactive
6,COc1ccc(S(=O)(=O)Nc2ccc3c(c2)C(=O)N([C@@H](C)CO)C[C@@H](C)[C@H](CN(C)CC2CCCCC2)OCCCC[C@@H](C)O3)cc1,inactive
7,COc1ccc(S(=O)(=O)Nc2cccc3c2O[C@H](CN(C)C(=O)Nc2cccc4ccccc24)[C@@H](C)CN([C@@H](C)CO)C3=O)cc1,inactive
8,CO[C@@H]1CN(C)C(=O)c2cc(NC(=O)C3CC3)ccc2OC[C@@H](C)N(C(=O)Cc2ccccn2)C[C@H]1C,inactive
9,Cc1cccc(NC(=O)C(C)C)c1,inactive
10,C[C@H]1CN([C@@H](C)CO)C(=O)c2cc(C#CC3(O)CCCC3)cnc2O[C@H]1CN(C)S(=O)(=O)c1cccc(F)c1,inactive
11,O=C1CCC(=O)N1c1nccs1,active
12,Cc1ccc(S(=O)(=O)Nc2ccc3c(c2)C(=O)N([C@@H](C)CO)C[C@H](C)[C@@H](CN(C)Cc2ccc(Oc4ccccc4)cc2)O3)cc1,inactive
13,COc1nc(N)nc2c1ncn2[C@@H]1O[C@H](CO)[C@@H](O)[C@@H]1O,inactive
14,COc1ccc(S(=O)(=O)N(C)C[C@@H]2Oc3ccc(NC(=O)Cc4ccccc4)cc3CC(=O)N([C@H](C)CO)C[C@H]2C)cc1,inactive
15,O=C1N[C@H](Cc2ccccc2)COC(=O)[C@@H](Cc2ccc(F)cc2)CCC=CC[C@@H]1CC(=O)N(CCO)Cc1ccccc1,inactive
16,Nc1c(C(=O)O)cnc2nc(N3CCOCC3)nn12,inactive
17,CCCN(C)C[C@@H]1OCCCC[C@@H](C)Oc2ccc(NC(=O)CCC(F)(F)F)cc2C(=O)N([C@@H](C)CO)C[C@@H]1C,inactive
18,Cc1ccc(S(=O)(=O)Nc2ccc3c(c2)C(=O)N([C@@H](C)CO)C[C@H](C)[C@H](CN(C)C(=O)CCC(F)(F)F)OCCCC[C@H](C)O3)cc1,inactive
19,C[C@@H]1CN([C@H](C)CO)C(=O)c2cc(NC(=O)Cc3ccccc3)ccc2O[C@@H](C)CCCCO[C@H]1CN(C)C(=O)Nc1ccccc1,active
20,Cc1ccc(S(=O)(=O)N(C)C[C@H]2Oc3ccc(NC(=O)C4CC4)cc3C(=O)N([C@@H](C)CO)C[C@H]2C)cc1,inactive
21,C[C@H]1CN([C@@H](C)CO)C(=O)c2cc(NC(=O)Nc3cccc4ccccc34)ccc2O[C@@H]1CN(C)CC1CCCCC1,inactive
22,Cc1ccc(S(=O)(=O)N2C[C@H](O)COC[C@@H]3O[C@H](CC(=O)N[C@@H]4CCN(Cc5ccccc5)C4)CC[C@H]32)cc1,inactive

row,Compound,cytotoxicity call
1,C[C@@H]1CN([C@@H](C)CO)C(=O)Cc2cc(NC(=O)Nc3cccc4ccccc34)ccc2O[C@H]1CN(C)Cc1ccc(Oc2ccccc2)cc1,inactive
2,C[C@@H]1CN([C@@H](C)CO)C(=O)c2cc(NC(=O)Nc3ccccc3)ccc2O[C@H]1CN(C)Cc1ccc(Cl)c(Cl)c1,active
3,CCCNCC(O)COc1ccccc1C(=O)CCc1ccccc1.Cl (stereo unspecified),active
4,C[C@@H]1CN([C@@H](C)CO)C(=O)c2cc(NS(=O)(=O)c3ccc(F)cc3)ccc2O[C@H]1CN(C)Cc1ccc(Oc2ccccc2)cc1,inactive
5,C[C@H]1CCCCO[C@@H](CN(C)S(=O)(=O)c2ccc(F)cc2)[C@@H](C)CN([C@@H](C)CO)C(=O)c2cc(NC(=O)Nc3cccc4ccccc34)ccc2O1,inactive
6,COc1cc(CO)cc(I)c1O[C@H]1C=C(C(=O)NCCO)C[C@@H](NCc2ccc(F)cc2)[C@@H]1O,inactive
7,CN1CCN(CCO)C(=O)C12CCN([C@H]1CCOC1)CC2,inactive
8,C[C@@H]1CN([C@@H](C)CO)C(=O)c2cc(NC(=O)Nc3ccc(C(F)(F)F)cc3)ccc2O[C@@H](C)CCCCO[C@H]1CN(C)C,inactive
9,C[C@H](CO)N1C[C@H](C)[C@H](CN(C)S(=O)(=O)c2cccc(F)c2)Oc2ncc(Br)cc2C1=O,inactive
10,COCCNC(=O)c1ccc(N2C[C@H]3C[C@@H](C2)c2cccc(=O)n2C3)c(NC(=O)c2ccc(OC)cc2)c1,inactive
11,COc1ccc([C@@H]([C@H](Cc2ccccc2)OC(C)=O)N2C[C@@H]3[C@H]([C@@H]2Cc2ccccc2)N(C)O[C@@]3(O)[C@@H](O)c2ccccc2)cc1,inactive
12,C[C@@H]1CCCCO[C@@H](CN(C)Cc2ccccc2)[C@H](C)CN([C@@H](C)CO)C(=O)c2cc(NC(=O)NC3CCCCC3)ccc2O1,inactive
13,C[C@@H]1CN([C@@H](C)CO)C(=O)c2c(c3ccccc3n2C)-c2ccccc2CO[C@@H]1CN(C)C(=O)Nc1ccc(-c2ccccc2)cc1,inactive
14,Cc1cc(O)c(C(=O)/C=C/N(C)C)c(=O)o1,inactive
15,Cn1cnc(S(=O)(=O)N2C[C@@H](O)COC[C@@H]3O[C@H](CC(=O)NCc4cc(F)cc(F)c4)CC[C@H]32)c1,inactive
16,Cc1cc(=O)oc2cc(O)ccc12,inactive
17,COCC#Cc1ccc2c(c1)O[C@H](CN(C)C(=O)c1ccccc1F)[C@@H](C)CN([C@H](C)CO)S2(=O)=O,inactive
18,C[C@@H]1CN([C@@H](C)CO)C(=O)c2cc(NC(=O)Nc3ccc(F)cc3)ccc2O[C@H]1CN(C)Cc1ccc(Oc2ccccc2)cc1,inactive
19,C[C@@H]1CN([C@H](C)CO)C(=O)Cc2cc(NC(=O)Nc3ccc(C(F)(F)F)cc3)ccc2O[C@H]1CN(C)C(=O)Nc1ccc2c(c1)OCO2,inactive
20,C[C@H](CO)N1C[C@H](C)[C@H](CN(C)C(=O)c2ccccc2)OCCCC[C@H](C)Oc2ccc(NC(=O)Nc3cccc4ccccc34)cc2C1=O,inactive
21,Cn1cnc(S(=O)(=O)N2C[C@H](O)COC[C@H]3O[C@@H](CC(=O)NCc4cc(F)cc(F)c4)CC[C@@H]32)c1,inactive
